Laboratory results: PubChem BioAssay AID463173 (ICCB-Longwood Screening Facility, Harvard Medical School, 2010)
In all, about 52,000 compounds went through this assay and about 4,300 (8.3%) were called active. For the sample, actives were picked, then their nearest neighbours and some compounds at random. A number with no mark means an inactive call. No stated cut-off is given here; in the data, active means survival mostly below about 52% (no sharp cut-off); inactive means mostly above about 56%.

What follows are molecules tested on DeltatarO mutant (assay: growth inhibition of S. aureus wild type versus tarO mutant, primary screen, teichoic acid synthesis inhibitors, RN4220, OD600 (AID 463173)). Details: OD600, 18 h, active compounds read low, screened at 18.75 µg/mL (by protocol).

Row | Structure (SMILES) | survival
1 | CCn1c(=O)c2sccc2n2c(CCC(=O)Nc3ccc(F)cc3)nnc12 | 82%
2 | COC(=O)c1ccccc1NC(=O)CCCn1c(C)c2cnn(-c3ccccc3)c(=O)c2c1C | 90%
3 | COc1ccc(-n2nc(C(=O)NCCc3ccc(OC)c(OC)c3)c3c4ccccc4n(C)c3c2=O)cc1 | 89%
4 | COC(=O)c1cc2sccc2n1Cc1ccc(F)cc1 | 124%
5 | COc1ccc(N2CC(NC(=O)c3ccc(Br)o3)CC2=O)cc1 (centres undefined) | 81%
6 | COCCn1c(SCC(=O)c2ccc(OC)cc2)nc2cc(C(=O)NC3CCCC3)ccc2c1=O | 94%
7 | O=C(Cn1c(=O)oc2cc(S(=O)(=O)N3CCCCCC3)ccc21)Nc1ccc(F)cc1F | 84%
8 | COc1ccccc1CNC(=O)c1ccc2c(c1)N(Cc1c(F)cccc1Cl)C(=O)CS2 | 43% (active)
9 | CCC1(CC)Cc2ccccc2-c2nc(NN)n(Cc3ccccc3)c(=O)c21 | 48% (active)
10 | CCOC(=O)C1CCCN(C(=O)c2ccc(-n3ccc4ccccc43)s2)C1 (centres undefined) | -1% (active)
11 | COc1ccc(C(C#N)N2N=C(C)CC2c2ccccc2)cc1OC (centres undefined) | 108%
12 | CC1=C(c2ccc(Cl)cc2)S(=O)(=O)N=C1N1CCN(c2cccc(C)c2)C(C)C1 (centres undefined) | 89%
13 | Cc1cccc(OCC(=O)Nc2cccc(-c3nc4ccccc4s3)c2)c1 | 7% (active)
14 | Cc1ccc(-n2ncc3c(N(CC(C)C)CC(C)C)ncnc32)c(C)c1 | 78%
15 | CC1=C(C(=O)Nc2cccc(C)c2C)C2(CCCCC2)OC1=O | 89%
16 | Cc1ccc(NC(=O)C2CCCN(c3ncnc4c3nc3n4CCCCC3)C2)cc1F (centres undefined) | 92%
17 | CCOc1ccccc1-n1nnc(-c2nc(-c3ccccc3C)no2)c1C | 96%
18 | Cc1cc(C(=O)NCc2ccccc2)c2c(C)nn(-c3cccc(F)c3)c2n1 | 55%
19 | COc1cccc(CSc2nc3cc(OC)c(OC)cc3c3nc(CCn4nc(C)cc4C)nn23)c1 | 60% (active)
20 | COC(=O)Cn1c(C2CC(=O)N(c3c(C)cccc3C)C2)nc2ccccc21 (centres undefined) | 58%
21 | CCOc1c(Br)cc(C2CC(=O)Nc3cc4c(cc32)OCO4)cc1OC (centres undefined) | 127%
22 | CCc1ccc(NC(=O)CC2C(=O)NCCN2C(=O)c2ccccc2OC)cc1 (centres undefined) | 109%
23 | CCOc1ccccc1NC(=O)CN1C(=O)CC(c2ccc(C)c(C)c2)=Nc2ccccc21 | 74%
24 | CCC(C)NC(=O)CSc1nc2cc3c(cc2c(=O)n1CCCCCC(=O)NCc1ccc2c(c1)OCO2)OCO3 (centres undefined) | 84%

Row | Structure (SMILES) | survival
25 | CC(NC(=O)c1ccc2c(c1)CCN2S(C)(=O)=O)c1ccccc1 (centres undefined) | 91%
26 | COc1ccc(NC(=O)N(Cc2nnc3n2CCCCC3)c2ccc(OC)c(Cl)c2)cc1 | 60%
27 | CCOc1ccc(NC(=O)N(Cc2cn(CC)c3ccccc23)C2CCCCCC2)cc1 | -12% (active)
28 | O=C(NCc1cccs1)c1ccc(Cn2c(SCc3ccccc3)nc3cccnc32)cc1 | 71%
29 | CCS(=O)(=O)c1ncc(N(Cc2ccco2)Cc2sccc2C)c(C(=O)Nc2ccc(C)cc2C)n1 | 53% (active)
30 | COc1ccc(CNC(=O)CCCn2nc(C)c3sc4ccccc4c3c2=O)cc1OC | 87%
31 | Cc1sc(NC(=O)C2c3ccccc3Oc3ccccc32)c(C(=O)OC(C)C)c1C | 59%
32 | O=C(Nc1ccc2nc(SCC(=O)N3CCOCC3)sc2c1)c1ccc(Br)cc1 | 83%
33 | COc1ccc(CNc2n[nH]c(-c3ccco3)n2)cc1OC | 62% (active)
34 | CCN(CC)CCNC(=O)c1sc2nc3n(c(=O)c2c1C)CCCCC3 | 53%
35 | COc1ccc(NC(=O)c2ccco2)cc1NC(=O)COc1ccc(C)cc1C | 56%
36 | COc1ccccc1OCc1nnc(SCC(=O)N(C)C)o1 | 52%
37 | O=C(Nc1ccc(Cl)cc1)C1CCC(CNS(=O)(=O)c2ccc(Br)s2)CC1 (centres undefined) | 86%
38 | CCOC(=O)C1=C(CS(=O)(=O)c2ccc(OC)c(Cl)c2)NC(=O)NC1c1cccc(OC)c1 (centres undefined) | 59%
39 | COCc1oc2ccc(NS(=O)(=O)c3ccc(C)cc3)cc2c1C(=O)OC | 60%
40 | COc1ccccc1Cn1c(CNS(=O)(=O)c2ccc3c(c2)CCCC3)nc2cccnc21 | 96%
41 | CCn1c(=O)c2cc(C(=O)Nc3cc(F)ccc3F)sc2c2ccccc21 | 96%
42 | COc1ccc(NC(=O)CSc2nnc(-c3ccncc3)n2-c2ccccc2)cc1 | 77%
43 | O=C(Nc1ccc(F)cc1)[C@H](Cc1ccccc1)N1Cc2ccccc2C1=O | 89%
44 | COC(=O)c1cc2oc(C)cc2n1Cc1ccc(C)cc1 | 69%
45 | CCC1SC(C)C/C(=N\O)C1C (centres undefined) | 105%
46 | O=C(NCc1ccccc1Cl)C(=O)NCC(c1ccco1)S(=O)(=O)c1cccs1 (centres undefined) | 55%
47 | O=C(NCCCN1CCN(c2ccccc2F)CC1)c1cc2c(Cl)nc3ccccc3c2s1 | 51% (active)
48 | COc1ccc(-c2cc3nccc(C4CCN(C(=O)OC(C)(C)C)CC4)n3n2)cc1 | 102%

Row | Structure (SMILES) | survival
49 | C=CCc1cccc2cc(-c3nc4ccc(C(=O)O)cc4[nH]3)c(=O)oc12 | 92%
50 | COc1ccc(-c2cc(C(F)(F)F)nc(SCC(=O)N3CCCCC3)n2)cc1 | 74%
51 | CCOC(=O)c1c(S(=O)(=O)N2CCCC(C(=O)Nc3cccc(C)n3)C2)c(C)n(C)c1C (centres undefined) | 87%
52 | Cc1ccc(S(=O)(=O)N2CCN(Cc3ccc4c(c3)OCO4)CC2)cc1 | 70%
53 | CC(=O)c1ccccc1OCC(O)Cn1c(CO)nc2ccccc21 (centres undefined) | 59%
54 | CCNC(=O)CC1C(=O)N(c2ccc(F)cc2)C(=O)N1CCOC (centres undefined) | 84%
55 | COc1cccc(C(c2sc3nc(-c4ccco4)nn3c2O)N2CCC(C)CC2)c1 (centres undefined) | 78%
56 | COc1cccc(C2C(C(=O)Nc3ccc(C)cc3C)=C(C)Nc3c(C(=O)Nc4cccc(C)c4)cnn32)c1OC (centres undefined) | 94%
57 | Cc1cccc2c1N(Cc1ccccc1OCCC(C)C)C(=O)C2=O | 2% (active)
58 | Clc1cccc(-n2ncc3c(N4CCC(Cc5ccccc5)CC4)ncnc32)c1 | 83%
59 | O=c1n(Cc2ccc([N+](=O)[O-])cc2)c2ccccc2c2nc(-c3ccccc3)nn12 | 129%
60 | Cc1ccc(C)c(N2CCN(CCCNC(=O)c3cnn(-c4ccccc4Cl)c3C3CCN(C(=O)OC(C)(C)C)CC3)CC2)c1 | 74%
61 | O=C(c1ccc(CS(=O)c2ccccc2Cl)o1)N1CCN(c2cccc(Cl)c2)CC1 (centres undefined) | 51% (active)
62 | C/C(=N\NC(=O)c1cc2ccccc2cc1O)c1ccc(N)cc1 | 70%
63 | CCOc1ccc(C(=O)OCc2cc(=O)n3nc(C4CC4)sc3n2)cc1 | 80%
64 | COc1cc(OC)c(N(C)C(=O)c2sc3nc4n(c(=O)c3c2C)CCCC4)cc1Cl | 53%
65 | CCC1CCCCN1CC(=O)N1CCCc2c1c(=O)oc1ccc(OCc3ccccc3)cc21 (centres undefined) | 18% (active)
66 | CCOc1ccc2nc(SCC(=O)N(C)C3CCCCC3)c(C#N)cc2c1 | 89%
67 | CCCCN(C)C(=O)c1ccc2c(c1)N(Cc1cccc(Cl)c1)C(=O)c1ccccc1S2=O (centres undefined) | 99%
68 | CCOC(=O)c1noc2ncn(CC(=O)O)c(=O)c12 | 54%
69 | Cc1ccc(N(Cc2cccs2)C(=O)c2ccc(Br)o2)cc1 | 73%
70 | CCOC(=O)c1c(NC(=O)c2cc(=O)c3c(C)cc(C)cc3o2)sc(C)c1C | 61%
71 | CN1CCC(OC(=O)COc2ccc(F)cc2)CC1 | 79%
72 | Cc1ccc2oc(-c3cc(NC(=O)/C=C/c4ccco4)ccc3Cl)nc2c1 | 40% (active)

Row | Structure (SMILES) | survival
73 | COc1ccc2nc(N(Cc3cccnc3)C(=O)c3ccco3)sc2c1 | 101%
74 | CSc1cccc(NS(=O)(=O)c2ccc3[nH]cc(C(=O)N4CCCC4)c(=O)c3c2)c1 | 91%
75 | CCC(C(=O)N1CCN(c2ccccn2)CC1)c1ccccc1 (centres undefined) | 75%
76 | Cc1ccc(C(=O)NCC(c2cccnc2)N2CCc3ccccc32)cc1C (centres undefined) | 55%
77 | Cc1cc2nc(-c3ccc(OCc4ccccc4F)cc3)cc(C(F)(F)F)n2n1 | 45% (active)
78 | Cc1ccc2nc(N3CCN(c4cccc(C)c4C)CC3)c3nncn3c2c1 | 39% (active)
79 | O=C1CCSc2ccc(S(=O)(=O)Nc3cccc(C(F)(F)F)c3)cc2N1 | -2% (active)
80 | COc1ccccc1N1CCN(C(=O)c2nn(C)c3c2CS(=O)(=O)c2ccccc2-3)CC1 | 61%
81 | CCOc1cc(C2c3c(oc4ccccc4c3=O)C(=O)N2c2ccccn2)ccc1O (centres undefined) | 109%
82 | COc1ccc(OC)c(CNc2ncnc3onc(C)c23)c1 | 129%
83 | Cc1ccc(NC(=O)NC(C)c2c(-n3cccc3)sc(C)c2C)cc1F (centres undefined) | 64%
84 | COc1ccccc1-c1cc2nc(C)c(CCC(=O)NCCc3cccc(C)c3)c(C)n2n1 | 55%
85 | CC(=O)Nc1nc2n(n1)C(c1ccc(F)cc1)C=C(c1ccc(Cl)cc1)N2 (centres undefined) | 59%
86 | Cc1cccc(OCC(=O)Nc2ccc(-c3nc4ccccc4o3)cc2)c1C | 52% (active)
87 | O=C(CSc1cn(CC(=O)N2CCCCCC2)c2ccccc12)Nc1ccccc1F | 77%
88 | CCC1CCCCN1C(=O)CSc1nc(-c2ccc(OC)c(OC)c2)cc(C(F)(F)F)n1 (centres undefined) | -3% (active)
89 | COc1ccc(-c2nc(CSCC(=O)NCc3ccccc3Cl)c(C)o2)cc1OC | 46% (active)
90 | CCc1ccc(C2CC(=O)Nc3cc4c(cc32)OCO4)cc1 (centres undefined) | 59%
91 | Cc1onc(-c2ccccc2Cl)c1C(=O)Oc1ccc(Br)cc1 | 41% (active)
92 | CCc1ccc(-n2c(=O)c3c4c(sc3n(Cc3ccc(C)cc3)c2=O)CCC4)cc1 | 132%
93 | COc1cc2ccccc2cc1C(=O)Nc1cccc(-c2nc3cc(C)ccc3o2)c1C | 55%
94 | CCOC(=O)c1c(C)oc2ncnc(Nc3ccc(CC)cc3)c12 | 85%
